About 8,600 (12%) of roughly 69,000 compounds showed an effect of 50% or more. Only a selection was taken, and strong results are over-represented in it overall.

The values that follow come from ChEMBL document CHEMBL4513216, “Probing the Open Global Health Chemical Diversity Library for Multistage-Active Starting Points for Next-Generation Antimalarials” (ACS Infect Dis, 2020).

The assay deals with Plasmodium berghei. As to the kind of experiment: Screen against P. berghei liver stage (PbLuc), transformed with Luciferase, at 10uM. The format is functional, HepG2. Conditions: tested at 10 uM.
For the compound `CCc1nc(CN(C)C2CCN(Cc3nc(C4CC4)no3)C2)no1` (stereo not drawn), the INHIBITION is -31.6%. For `CNC(=O)[C@@H](CC(C)C)N1CCC[C@H]1C(=O)N(C)Cc1cccnc1`, the INHIBITION amounted to 45.1%. In the case of `Cc1ccc(CN2Cc3ccnn3CC(C(=O)NCC3CC3)C2)o1` (stereo not drawn), the INHIBITION was -31%. `CCOC(=O)C1CCN(c2nccc(-n3nc(C)cc3C)n2)CC1`: the INHIBITION is reported as -79.8%. For the compound `CC(=O)N1CCCC1C(=O)NCCOc1c(C)cccc1C` (stereo not drawn), the INHIBITION is reported as -57.4%.

Take `Cc1nc(CN2CCCC2c2noc(C3CC3)n2)nc2ccccc12` (stereo not drawn): the INHIBITION turned out to be 80.25%. Next, `COC(=O)CCc1c(C)nc2cc(O)nn2c1C`: 53.5%; `Nc1cc2c(nn1)CCN(C(=O)c1cccc3c1OCO3)C2`: -16%. As for `CCc1ncc(C(=O)N(CCOC)Cc2nccs2)cn1`, the INHIBITION was 50.5%. With `Cc1csc(N2CCCN(C(=O)c3c(C)noc3C)CC2)n1` the figure was -19.6%. Next, `OCCN1CCCCC1c1cc[nH]n1` (stereo not drawn): 6.26%; `COc1cccc(C(=O)N2CCN(C(=O)CCCc3cn[nH]c3)CC2)c1`: 65.6%. As to `CC(CNC(=O)CCn1cncn1)N1CCc2ccccc21` (stereo not drawn), the INHIBITION is -7.7%.

Consider `O=C1[C@H]2CN(CC3CCOCC3)C[C@H]2CN1c1ccsc1`, for which the INHIBITION is 5.63%. With `CN(c1ccncn1)C1CC2(CCN(C(=O)CCc3cccs3)C2)C1` (stereo not drawn) the figure was 37.5%. With `CN1CC2(CCN(CCCOCc3ccccc3)CC2)OC1=O` the figure was 42.8%; with `CCN(C)c1ccc(C(=O)NCCCc2ccccn2)cn1`, -17.9%; with `CCN(Cc1ccncc1)C1CCCN(Cc2ccc(F)cc2Cl)C1` (stereo not drawn), 62.4%. With `COc1cc(CNc2cc(-c3ccoc3C)nn2CCO)ccc1F` the figure was 38.3%; with `Cc1nc(Nc2nnc(C)s2)cc(C2CCCN2)n1` (stereo not drawn), -24.595%. As for `c1cnn(CC2CN(c3ncnc4ccsc34)CCO2)c1` (stereo not drawn), the INHIBITION was 62.4%. On to `COCCCN1CC2(CCN(C(=O)c3ncc(F)cc3F)CC2)CC1=O`, for which the INHIBITION stood at 58.1%. With `CCc1cnc(NCCS(=O)(=O)N(C)C)nc1`, the INHIBITION stood at 61.3%. With `c1cncc(OCC2CN(Cc3ccsc3)Cc3nccn3C2)c1` (stereo not drawn) the figure was 39.2%; with `c1cnc(CC2CCN(c3cnccn3)CC2)cn1`, 33.2%; with `CCc1cc(NC2CCN(CC(N)=O)CC2)nc(N2CCCCC2)n1`, 51.5%. As to `CC(C)(CN1CCC(Cc2cccc(C(=O)O)c2)C1)N1CCOCC1` (stereo not drawn), the INHIBITION was 1.71%. For `COc1ccnc(N2CCN(C(=O)c3cc(C4CC4)[nH]n3)CC2)n1`, the INHIBITION was 25.1%. Next, `NS(=O)(=O)CCN(CCc1cccc(F)c1)C1CCCC1`: 36.3%; `CN(C)Cc1cn(-c2ccccc2C(=O)NCC2CCCCN2C)cn1` (stereo not drawn): 29.95%; `CS(=O)(=O)N1CCCC(c2nc(-c3ccccc3)c[nH]2)C1` (stereo not drawn): 50.4%. Next, `O=S(=O)(CCN1CCCC1Cn1cncn1)c1ccccc1` (stereo not drawn): -43.6%; `O=C(c1ccc2ccc(N3CCN(CC4CC4)CC3)n2c1)N1CCCO1`: 40.8%.

`CS(=O)(=O)N1CCC(O)(Cn2c(C3CC3)nc3ccccc3c2=O)CC1`: the INHIBITION was 38.1%. Next, `Cc1ccnn1CC(=O)N(C)Cc1cnn(-c2ccccc2)c1`: 50.8%. With `O=C1Nc2ccccc2NC12CCN(c1cccc(C(F)(F)F)n1)CC2` the figure was 76%; with `CC(C)CC(=O)N1CCCCC(NC(=O)CCc2cccnc2)C1` (stereo not drawn), 34.4%; with `N#Cc1ccc(NC2CCN(Cc3ccccn3)CC2)c(F)c1`, -5.78%. For `O=C(C[S+]([O-])Cc1cccc(F)c1)NC1CCCC1` (stereo not drawn), the INHIBITION amounted to 54.4%. For the compound `COCC(C)(O)CNC(=O)c1cc(-c2ccc(F)cc2)nn1C` (stereo not drawn), the INHIBITION worked out at -89.3%. With `O=C(Nc1ccc(N2CCCC2)nc1)N1CCc2ccccc2C1` the figure was 63.5%; with `Cc1ccc(N2CCc3ncnc(C)c3CC2)nn1`, 35.8%; with `Cc1ccccc1CN1C[C@@H](C(=O)N2CCCCO2)C[C@H]2OCC[C@H]21`, 42.7%. In the case of `COc1cc(NCc2c(C)noc2C)c(OC)cc1Cl`, the INHIBITION worked out at 28.7%. With `Cc1nc(C(=O)N2CCC(c3cc(CCO)n(C)n3)C2)co1` (stereo not drawn) the figure was 19.3%; with `CC(Nc1ncnc2c1NC(=O)CN2)c1ccccn1` (stereo not drawn), 14.3%. Turning to `COCCC(=O)N1C[C@H]2CN(Cc3cccc(C)c3)C(=O)[C@H]2C1`, the INHIBITION is 14.9%.

Turning to `CN(C)CCCNC(=O)c1ccc(N(C)S(C)(=O)=O)cc1Cl`, the INHIBITION came to 64.1%. With `CCC(=O)N1CCCC(Cn2cc(-c3ccc(F)cc3)nn2)C1` (stereo not drawn) the figure was -14.2%; with `COc1cc(C)nc(N2CCN(C(=O)CSC)CC2)n1`, -64.85%.

As for `Cc1[nH]ncc1CCCNC(=O)Nc1ccc(F)cc1`, the INHIBITION was 78.2%. In the case of `Cc1ccc(CN2CCn3c(CN4CCN(C)CC4)cnc3C2C)s1` (stereo not drawn), the INHIBITION is 24.3%. Next, `CC(C)N1CCC[C@H]1C(=O)NCC1CCN(c2cnn(C)c(=O)c2)CC1`: 15.1%. For `Cc1cn2c(n1)CCC(NC(=O)c1nc(C)ncc1Cl)C2` (stereo not drawn), the INHIBITION was 30.3%. In the case of `COCC(O)CN1CCC(=O)N(Cc2ccco2)Cc2ccccc21` (stereo not drawn), the INHIBITION is 24.5%. With `CC1CN(C(=O)c2ccn(C)c(=O)c2)c2ccccc2NC1=O` (stereo not drawn) the figure was -24%.

For the compound `Cn1cc(CN2C[C@@H]3COC[C@]3(COCC3CC3)C2)cn1`, the INHIBITION stood at 33.1%. With `O=C(CCCn1cccn1)N1C[C@@H](O)[C@H](Oc2cccc(F)c2)C1` the figure was 32.8%; with `O=C1COC2(CCN(Cc3ccco3)CC2)CN1`, 27.6%. As to `Cc1noc(C)c1C(=O)Nc1ccc2ncn(CC(C)C)c(=O)c2c1`, the INHIBITION is given as 29.9%.

With `Cn1nnc2c1C(COCc1ccccn1)CN(C(=O)c1ccsc1)C2` (stereo not drawn), the INHIBITION worked out at 1.9%. Next, `Cc1cnn(C2CCCN(C(=O)c3cn(-c4ccccc4)nc3C)C2)c1` (stereo not drawn): -42.3%; `CC(=O)N[C@@H]1CN(S(=O)(=O)c2ccc(Cl)cc2)C[C@H]1O`: -0.232%; `CC(c1ccc(Cl)cc1)N1CCN(CCCS(C)(=O)=O)CC1` (stereo not drawn): -5.1%. As for `CCN(C(=O)c1ccc2nnc(C3CCN(C)C3)n2c1)C(C)C` (stereo not drawn), the INHIBITION was 27.6%. Next, `COCCN(Cc1ccc(F)cc1Cl)C(=O)c1csnn1`: 39.5%; `CCc1c(C(=O)N2CCN(c3cnccn3)CC2)cnn1C(C)(C)C`: -0.219%.

In the case of `Cc1cc(C)n(CC2CN(Cc3noc(C4CC4)n3)CCO2)n1` (stereo not drawn), the INHIBITION amounted to -37.7%.

Regarding `CC(=O)N1CC2(CCN(C(=O)c3ccoc3)C2)C1`, the INHIBITION worked out at 27.6%. Consider `CCOC(=O)N1CCN(C(=O)c2cc(-c3ccc(C)cc3)on2)CC1`, for which the INHIBITION is reported as 23.4%. For `COCC1CC2(CCN(Cc3ccoc3)CC2)CN1Cc1ccccn1` (stereo not drawn), the INHIBITION came to 48.4%. With `OCCOc1cc(F)ccc1NCc1nc(-c2cccs2)no1` the figure was 12.8%. With `CCCC(C)C(=O)Nc1ccc(OC)nc1N1CCN(C(C)=O)CC1` (stereo not drawn) the figure was 29.4%. Next, `COc1ccc(COCC(=O)NC2CCc3nc(C)cn3C2)cc1` (stereo not drawn): 21.7%. In the case of `CCc1cc(NCc2cccnc2N2CCCCC2)n2ncnc2n1`, the INHIBITION came to 36.2%.

In the case of `CC(C)C(=O)N1CCCC(Cc2ncccn2)C1` (stereo not drawn), the INHIBITION turned out to be 32.7%.

Turning to `Cc1cc(S(C)(=O)=O)c(C)c(S(=O)(=O)N2CCCCCC2)c1`, the INHIBITION is given as 36.4%. As for `COc1cccc(-c2noc(C3CCN(Cc4ccc(C)cc4)C3)n2)c1` (stereo not drawn), the INHIBITION is on record as 66.4%. For the compound `O=C(c1ccncc1)N1C[C@H]2CC[C@@H](C1)N(S(=O)(=O)c1cccnc1)C2`, the INHIBITION is reported as -66.4%.

With `CCCS(=O)(=O)NC(C)C(=O)NCc1ccnc(N2CCCC2)c1` (stereo not drawn), the INHIBITION came out at 14.4%. With `CCCc1noc(C2CC(=O)N(Cc3ccccc3)C2)n1` (stereo not drawn) the figure was 11.1%. `Cc1nn(C)c2c(NCCCn3cccn3)nc(C3CC3)nc12`: the INHIBITION is 42.4%. `Cc1csc(CNC(=O)NC2CCCc3c2cnn3CCO)n1` (stereo not drawn): the INHIBITION is recorded as 14%. Next, `CCOc1ncccc1C(=O)N1CCCC(c2nncn2C)C1` (stereo not drawn): -98.8%.

As for `COC1COC2(CCN(CC3CC3)CC2)C1` (stereo not drawn), the INHIBITION turned out to be 15.8%.

For the compound `CC(C)N1CCN(C)CC1c1nnc2ccc(C(=O)N3CCCC3)cn12` (stereo not drawn), the INHIBITION is given as 82.8%. As for `O=C(Cn1cnc2cc3c(cc21)OCCCO3)NC1CCCCC1`, the INHIBITION was determined as 13.7%.

Regarding `c1cc(CN2CCC[C@@H](Cn3nnc(-c4cnccn4)n3)C2)ccn1`, the INHIBITION was 18.285%. On to `Cc1nc(NCCc2ccccc2)cc(C(=O)N2CCOCC2)n1`, for which the INHIBITION was 38.5%. Next, `CCOCCc1nc(CCc2ccccc2)n[nH]1`: 26.7%; `O=C(c1nc2c(o1)CN(CC1CC1)C2)N1CCCC1`: 18.5%; `CN1CCN(Cc2cccnc2)C2(CCN(C3CCOCC3)C2)C1=O` (stereo not drawn): -33.9%.

`CCO[C@H]1CC[C@H]2[C@@H]1OCCN2C(=O)COc1ccccc1`: the INHIBITION is 62%. Regarding `COCCN(Cc1ccccn1)C(=O)CC1OCCc2sccc21` (stereo not drawn), the INHIBITION is reported as 35%. `CCCNC(=O)c1cc(Br)c2c(c1)OCCO2`: the INHIBITION was 31.2%. Turning to `CCc1nc(CC)n(CC(=O)NCc2ccccc2C)n1`, the INHIBITION is 37.6%. With `Cc1oncc1C(=O)N1CCC2(CCN(Cc3ccccn3)C2=O)C1` (stereo not drawn), the INHIBITION was 25.1%.

As to `CC1CCCN(Cc2cccc(C(=O)Nc3nccs3)c2)C1` (stereo not drawn), the INHIBITION is on record as -37.8%. Consider `CN(C)CCN1CCc2c(nnn2C)C1COCc1ccccc1` (stereo not drawn), for which the INHIBITION amounted to -4.98%. Next, `CCn1nc(C)c2nnn(CC(=O)Nc3cccc(F)c3)c(=O)c21`: 15.9%; `CCOC(=O)C1CCCN(Cc2cc(C#N)n(C)c2C)C1` (stereo not drawn): 24.7%. Next, `Cc1noc(C)c1CN1CCC(N(C)Cc2nnc(C3CC3)n2C)C1` (stereo not drawn): 19.2%; `O=C(c1ccncn1)N1C[C@H]2CCC[C@@]2(COCC2CCOCC2)C1`: 64.9%. As for `Cc1cc(C2CCCCCN2Cc2cn(C)nc2C)no1` (stereo not drawn), the INHIBITION turned out to be 6.32%. Regarding `O=C([C@@H]1CCO[C@@H]2CCN(Cc3ccco3)C[C@H]21)N1CCCCO1`, the INHIBITION is reported as 29.8%.

On to `CC(C)(C)OC(=O)N1CCC(C(=O)NCc2ccccc2)C1` (stereo not drawn), for which the INHIBITION is on record as -10.3%. `C[C@]1(O)CCN(Cc2cccnc2)C[C@@H]1Oc1cccc(F)c1`: the INHIBITION is given as 44.1%.

Regarding `Clc1ccc(C2NCCc3cc4c(cc32)OCCO4)cc1` (stereo not drawn), the INHIBITION was 45.6%.
